PubChem BioAssay (EPA / NIEHS)
Active and inactive are the calls of the source. Rule for the calls: active = hit-call score of the fitted dose curve at least 0.9, where 1 is the maximum; inactive = score below 0.9.

Each compound was assayed against Hepatocyte nuclear factor 3-beta (Homo sapiens) (UniProt Q9Y261) (assay: ATG_FoxA2_CIS: Attagene CIS-FACTORIAL HepG2 Assay for human Forkhead box A2 (FOXA2) (AID 2282942)). Settings: HepG2 cis-reporter transcription factor activity, 24 h; actives raise or lower the signal.
Description: ATG_CIS is a cell-based, multiplexed-readout assay that uses HepG2, a human liver cell line, with measurements taken at 24 hours after chemical dosing in a 24-well plate.ATG_FoxA2_CIS is one of 52 assay component(s) measured or calculated from the ATG_CIS assay. It is designed to make measurements of mRNA induction, a form of inducible reporter, as detected with fluorescence intensity signals by Reverse transcription polymerase chain reaction (RT-PCR) and Capillary electrophoresis technology.Data from the assay component ATG_FoxA2_CIS was analyzed into 1 assay endpoint. This assay endpoint, ATG_FoxA2_CIS, was analyzed with bidirectional fitting relative to DMSO as the negative control and baseline of activity. Using a type of inducible reporter, measures of mRNA for gain or loss-of-signal activity can be used to understand the reporter gene at the transcription factor-level as they relate to the gene FOXA2. Furthermore, this assay endpoint can be referred to as a primary readout, because this assay has produced multiple assay endpoints where this one serves a reporter gene function. To generalize the intended target to other relatable targets, this assay endpoint is annotated to the dna binding intended target family, where the subfamily is forkhead box protein.
Human liver HepG2 cells are transiently transfected with multiple reporter transcription units (MRTUs) in 6-well plates using FuGene 6 reagent (Roche; 3 ml FuGene/1 mg DNA). The MRTU constructs are regulated by a cis-regulating element (promoter). […] A major difference between the CIS and TRANS system is that in CIS activities of endogenous TFs are measured, whereas the TRANS assay evaluates changes in activities of exogenous, chimeric NR-Gal4 proteins. […] At the end of 24 hour incubation, total RNA was isolated using TriZol reagent (Invitrogen). The isolated RNA is then reverse-transcribed using oligo(dT) primer and Mo-MLV reverse transcriptase (Invitrogen) with DNAse I (Ambion) treatment for 30 min. The one-tenth of the produced cDNA was amplified by PCR using Taq DNA polymerase (Invitrogen) and two reporter sequence-specific primers. The PCR products were fluorescently labeled by primer extension with 6-arboxyfluorescein (6-FAM) 5'-labeled reporter sequence-specific primer (2 min at 95 C, 20 s at 68 C and 10 min at 72 C) and these products were digested with 5U of HpaI (New England Biolabs) for 2h at 37 C. The fragments were purified using Qiaquick PCR columns (Qiagen), analyzed on an ABI 3130xL genetic analyzer (Applied Biosystems) with peak positions identified by using a set of X-rhodamine (ROX)-labeled MapMarker1000 molecular weight standards (BioVentures). The raw capillary electrophoresis data was processed using Attagraph software (Attagene).

Chain of Hepatocyte nuclear factor 3-beta (Homo sapiens) (Q9Y261 whole entry, looked up): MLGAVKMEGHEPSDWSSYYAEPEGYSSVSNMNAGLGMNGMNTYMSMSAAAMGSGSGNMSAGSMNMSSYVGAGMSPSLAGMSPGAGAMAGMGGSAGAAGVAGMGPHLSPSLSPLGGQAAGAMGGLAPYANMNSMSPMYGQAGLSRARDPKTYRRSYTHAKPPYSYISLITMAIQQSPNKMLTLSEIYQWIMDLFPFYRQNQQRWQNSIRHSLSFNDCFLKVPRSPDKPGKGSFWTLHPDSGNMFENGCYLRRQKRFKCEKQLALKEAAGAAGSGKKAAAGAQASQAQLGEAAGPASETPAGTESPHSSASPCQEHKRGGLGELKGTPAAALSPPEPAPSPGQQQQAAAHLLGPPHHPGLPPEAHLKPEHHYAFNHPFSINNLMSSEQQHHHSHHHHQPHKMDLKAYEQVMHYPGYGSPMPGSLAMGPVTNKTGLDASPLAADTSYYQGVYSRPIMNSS

Which outcome does the source give for `CC(C)c1ccc2c(c1)CC[C@H]1[C@](C)(CN)CCC[C@]21C` here?
The outcome was “inactive”.

How did the outcome turn out when `CC(=O)OCC(=O)[C@@]12N=C(C)O[C@@H]1C[C@H]1[C@@H]3CCC4=CC(=O)C=C[C@]4(C)[C@H]3[C@@H](O)C[C@@]12C` was run?
Its outcome is “inactive”.

With `O=c1c2ccccc2oc2ccccc12` as the compound, how does the outcome read?
Its outcome is “inactive”.

Which outcome does the source give for `OCCN(CCO)c1ccccc1` here?
The outcome was “inactive”.

With `O=CC1CC1` as the compound, how does the outcome read?
Its outcome is “inactive”.

For `C=CC(=O)OCCC(=O)O`, which outcome is on record?
The outcome was “inactive”.

With `C=CCCCCCCCCC(=O)OCCCC` as the compound, how does the outcome read?
Its outcome is “inactive”.

How did the outcome turn out when `[Cl][In]([Cl])[Cl]` was run?
The outcome was “inactive”.

How did the outcome turn out when `CCCCCCCCCCCCCCCC(=O)OCC` was run?
The outcome was “inactive”.

How did the outcome turn out when `CC(C)(C)c1ccc(OC(=O)c2ccccc2O)cc1` was run?
Its outcome is “inactive”.

Which outcome does the source give for `CCN(Cc1cccc(S(=O)(=O)O)c1)c1ccc(C(=C2C=CC(=[N+](CC)Cc3cccc(S(=O)(=O)[O-])c3)C=C2)c2ccccc2)cc1` here?
Its outcome is “inactive”.

How did the outcome turn out when `CC(C)c1ccc(C#N)cc1` was run?
Its outcome is “inactive”.

For `CC(=O)OCCC1CCCCC1`, which outcome is on record?
Its outcome is “inactive”.

Which outcome does the source give for `CCC(=O)Oc1ccc(/C(CC)=C(\CC)c2ccc(OC(=O)CC)cc2)cc1` here?
Its outcome is “inactive”.

For `CC/C=C\CCOC(=O)CCCCC`, which outcome is on record?
Its outcome is “inactive”.

With `O=C(c1ccccc1)c1ccc(O)c(O)c1O` as the compound, how does the outcome read?
Its outcome is “inactive”.

For `O=C(Nc1ccccc1SSc1ccccc1NC(=O)c1ccccc1)c1ccccc1`, which outcome is on record?
The outcome was “inactive”.

With `CC=CC(=O)N(CC)c1ccccc1C` as the compound, how does the outcome read?
Its outcome is “inactive”.

For `CC1(C)[C@H]2CC[C@]1(C)C(=O)C2`, which outcome is on record?
Its outcome is “inactive”.

With `Cc1cc(O)c(Cl)c(C)c1Cl` as the compound, how does the outcome read?
The outcome was “inactive”.

`Cc1cc(C)c(C)c(C)c1` was tested. Which outcome did it give?
Its outcome is “inactive”.

`O=C1CCCCCN1SSN1CCCCCC1=O` was tested. Which outcome did it give?
The outcome was “inactive”.

For `C=CCOCC(O)CCl` (stereo not given), which outcome is on record?
The outcome was “inactive”.

Which outcome does the source give for `CCOC(=O)CC(C(C)=O)C(C)=O` here?
Its outcome is “inactive”.

`CCCCCCCCc1ccc(Nc2ccc(CCCCCCCC)cc2)cc1` was tested. Which outcome did it give?
Its outcome is “inactive”.

For `Cc1ccc(C(C)c2ccc(C)c(C)c2)cc1C`, which outcome is on record?
Its outcome is “inactive”.

Which outcome does the source give for `C=CCOc1c(Br)cc(Br)cc1Br` here?
Its outcome is “inactive”.

`COC(=O)c1cc(Cl)ccc1[N+](=O)[O-]` was tested. Which outcome did it give?
The outcome was “inactive”.

`O=c1cc[nH]c(=S)[nH]1` was tested. Which outcome did it give?
The outcome was “inactive”.

How did the outcome turn out when `C=C[C@](C)(O)CC[C@@H]1[C@@]2(C)CCCC(C)(C)[C@@H]2CC[C@@]1(C)O` was run?
Its outcome is “inactive”.

How did the outcome turn out when `CCCCCCCCCCOS(=O)(=O)O` was run?
Its outcome is “inactive”.

For `CC(C)C1=CC2=CC[C@@H]3[C@](C)(CCC[C@@]3(C)C(=O)O)[C@H]2CC1`, which outcome is on record?
The outcome was “inactive”.

For `CC(CC=O)c1ccccc1` (stereo not given), which outcome is on record?
The outcome was “inactive”.

How did the outcome turn out when `COc1cc(NC(=O)CC(C)=O)c(OC)cc1Cl` was run?
Its outcome is “inactive”.

`C[C@]12CCC(=O)C=C1CC[C@@H]1[C@@H]2C(=O)C[C@@]2(C)[C@H]1CC[C@]2(O)C(=O)CO` was tested. Which outcome did it give?
The outcome was “inactive”.

With `Nc1ccc(Cl)cc1Cl` as the compound, how does the outcome read?
Its outcome is “inactive”.

Which outcome does the source give for `c1ccc2c(c1)ccc1ncccc12` here?
Its outcome is “inactive”.

For `[Cl][Nd]([Cl])[Cl]`, which outcome is on record?
Its outcome is “inactive”.

With `OCCc1ccncc1` as the compound, how does the outcome read?
Its outcome is “inactive”.

For `CCCCC(CC)CCC(CC(C)C)OS(=O)(=O)O` (stereo not given), which outcome is on record?
The outcome was “inactive”.
